Compound activity (PubChem BioAssay)
This is a sample that favours compounds with a hit; in the whole collection about 3.3% have one here.
AmpC inh detg: inhibitors of E. coli AmpC beta-lactamase with detergent | P00811 | AmpC hydrolysis of nitrocefin, absorbance 480 nm, 0.01% Triton | Potency, µM (series often up to 114 µM), usual class: inhibitors | actives 0.041% (n = 370,000) | AID 485294; further: nearly all actives have a fitted effect of over 25% in size
Target sequence (P00811 whole entry, looked up): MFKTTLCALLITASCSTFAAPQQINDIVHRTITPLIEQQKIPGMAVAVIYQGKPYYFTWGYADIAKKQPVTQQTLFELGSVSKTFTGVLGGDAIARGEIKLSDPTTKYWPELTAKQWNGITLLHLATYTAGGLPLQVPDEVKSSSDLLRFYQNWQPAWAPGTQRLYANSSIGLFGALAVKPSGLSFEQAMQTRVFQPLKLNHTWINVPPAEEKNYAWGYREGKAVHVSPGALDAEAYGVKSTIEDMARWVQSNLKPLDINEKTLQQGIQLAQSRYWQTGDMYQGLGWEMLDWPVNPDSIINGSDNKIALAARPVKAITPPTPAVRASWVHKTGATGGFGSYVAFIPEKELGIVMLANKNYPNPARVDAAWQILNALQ
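AmpC (5.3 nM in the dispensed reagent) in 20 mM phosphate pH 7.0 with 0.01% (detergent screen) or 0.0001% Triton X-100 was preincubated with compounds for 15 min at room temperature. Nitrocefin was then added from an 800 uM solution, and hydrolysis was followed at 480 nm.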
SARS PLP yeast: blocks SARS-CoV papain-like protease in a yeast assay; S. cerevisiae expressing SARS-CoV PLpro, growth rescue; Potency, µM (highest dose often 32.9 µM), hits mostly activators; actives 0.19% (n = 330,000); calls by dose curve; further: nearly all actives have a fitted effect of over 55% in size
AmpC no deterg: AmpC beta-lactamase inhibition without detergent. P00811. AmpC nitrocefin hydrolysis, absorbance 480 nm, 0.0001% Triton. Potency, µM (titrated, usually from 57.1 µM), hits mostly inhibitors. actives 0.52% (n = 330,000). AID 485341; further: nearly all actives have a fitted effect of over 20% in size
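AmpC (5.3 nM in the dispensed reagent) in 20 mM phosphate pH 7.0 with 0.01% (detergent screen) or 0.0001% Triton X-100 was preincubated with compounds for 15 min at room temperature. Nitrocefin was then added from an 800 uM solution, and hydrolysis was followed at 480 nm.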
RE007 growth inh: less growth of the S. pombe RE007 Vpr strain | S. pombe RE007 Vpr strain, BacTiter-Glo ATP luminescence, 24 h | Potency, µM (titrated, usually from 92.2 µM), hits mostly inhibitors | actives 0.21% (n = 360,000); active means well fitted falling curve with a large enough effect; inconclusive means small, poorly fitted or top-dose-only effect; inactive means no such curve, though single readings can be large or run the other way; further: nearly all actives have a fitted effect of over 50% in size
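Fission yeast RE007 carrying one integrated HIV-1 vpr copy, seeded at OD 0.01 in PMG+AL medium with 23 nL pinned compound. Grown 24 h at 30 degrees; viability read by BacTiter-Glo luminescence after 5 min.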
Tb PYK inh: inhibitors of Trypanosoma brucei pyruvate kinase; Q57TT1; TbPYK enzyme, Kinase-Glo Plus ATP luminescence, 45 min; Potency, µM (highest dose often 76.8 µM), actives largely listed as inhibitors; actives 0.12% (n = 410,000); AID 624173; further: nearly all actives have a fitted effect of over 50% in size
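Glycolytic pyruvate kinase of T. brucei was incubated with substrate, test compound and 130 uM ADP for 45 minutes at room temperature. Luminescent Kinase-Glo Plus signal was measured after 10 minutes.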
Sm TGR block: S. mansoni TGR enzyme inhibition; Potency, µM (doses to about 114 µM), actives largely listed as inhibitors; purified TGR, DTNB reduction, TNB absorbance 405 nm; actives 3% (n = 360,000); Q962Y6; further: nearly all actives have a fitted effect of over 60% in size
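First, TGR (20 nM dispensed) and NADPH were mixed with compound. Second, a 15 min room-temperature incubation followed. Third, further NADPH and then DTNB were added to start the reaction. Finally, TNB absorbance was monitored kinetically.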
Each line names hits and unclear results; the compound was inactive in the other large screens. Unless noted, the call rests on the fitted dose curve; in most records, active means well fitted curve in the direction sought with a large enough effect; inconclusive means small, poorly fitted or top-dose-only effect, or another doubt; inactive means no such curve, though single readings can be large; an effect the other way counts as inactive or inconclusive.

CC[C@H](OC(C)=O)C(C[C@H](C)NC)(c1ccccc1)c1ccccc1	none (no result: AmpC inh detg, SARS PLP yeast, AmpC no deterg, RE007 growth inh, Sm TGR block)
Cn1c(=O)c2c(nc(CN3CCN(C(=O)c4ccco4)CC3)n2Cc2cccc(Cl)c2)n(C)c1=O	Sm TGR block 25µM
CCC(=O)N1c2ccccc2C(N(C(C)=O)c2ccccc2)CC1C (stereo not drawn)	Sm TGR block 10µM
O=C(Nc1cc(F)ccc1F)C1COc2ccccc2C1 (stereo not drawn)	none (no result: SARS PLP yeast, AmpC no deterg, RE007 growth inh)
COc1cccc2c1Oc1ncccc1N(c1ccc(C(=O)NCc3ccccc3Cl)s1)C2	none (no result: SARS PLP yeast, AmpC no deterg, RE007 growth inh)
CCOC(=O)/C=C1\CN(C(C)c2ccccc2)S(=O)(=O)c2ccccc21 (stereo not drawn)	Sm TGR block 28µM
Cc1ccc(S(=O)(=O)Cc2ccc(C(=O)N3CCN(c4cc(C)ccc4C)CC3)o2)cc1	none
CCc1ccc(C2=C/C(=C/c3cccnc3)C(=O)O2)cc1	none (no result: RE007 growth inh)
Cc1ccc2c(c1C)-c1c(ccc(C)c1C)C(=O)C2=O	RE007 growth inh 44.7µM (no result: AmpC inh detg, SARS PLP yeast, AmpC no deterg, Sm TGR block)
O=C(O)CCc1ccc(-c2ccc(Br)cc2)n1CC(=O)O	Sm TGR block inconclusive
N#Cc1c(N)oc(-c2ccco2)c1-c1ccco1	Sm TGR block 35µM
Cc1ccc(-n2c(O)c(/C=C/C=Nc3ccccc3)c(=O)[nH]c2=O)cc1	none
O=C1C2C3C=CC(CO)(O3)C2C(=O)N1c1ccc(-c2ccccc2)cc1 (stereo not drawn)	Sm TGR block 0.501µM (no result: RE007 growth inh, Tb PYK inh)
CCOC(=O)C1CCN(c2ncnc3c2c(-c2ccccc2)cn3-c2ccc(C)c(Cl)c2)CC1	none (no result: SARS PLP yeast, AmpC no deterg, RE007 growth inh)
CCSC1=NC2(CCN(C(=O)NC3CCCCC3)CC2)N=C1c1ccc(C)c(C)c1	none (no result: SARS PLP yeast, AmpC no deterg, RE007 growth inh)
COc1ccc2c(c1)NC(c1ccc(N(C)C)cc1)c1cccn1-2 (stereo not drawn)	Sm TGR block 50µM
CCOc1ccccc1CNc1ccc(O)cc1	none (no result: Sm TGR block)
CN(C(=O)CSc1nc2ccccc2n1CC(=O)NCc1ccc(F)cc1)c1ccc(F)cc1	none (no result: SARS PLP yeast, AmpC no deterg, RE007 growth inh)
CCOC(=O)C1CCN(C(=O)c2ccc(OC3CCN(C(=O)COC)CC3)cc2)CC1	none
Cc1cc(NC(=O)CCOc2ccc(F)cc2)no1	Sm TGR block 0.71µM
c1ccc(C2Nc3cccc4cccc(c34)N2)cc1	Sm TGR block 8.9µM
O=C(C1=C[C@@H]2[C@H]3C(=O)N(c4cccc(Cl)c4)C(=O)[C@H]3[C@@H](C(=O)c3ccc(Cl)cc3)N2C=C1)c1ccccc1	AmpC no deterg 13µM, Sm TGR block 22µM
CCOc1ccc(S(=O)(=O)NCCC(=O)NCCc2ccc(OCC)c(OCC)c2)cc1	AmpC no deterg inconclusive, Sm TGR block 3.2µM
CN(C)c1ccc(C2Nc3cccc4cccc(c34)N2)cc1	Sm TGR block 32µM
C=CC(=O)NCC1OCCc2ccccc21 (stereo not drawn)	none
CCC(C)NC(=O)c1ccc2c(c1)nc1n2CCCCC1 (stereo not drawn)	none (no result: SARS PLP yeast, AmpC no deterg, RE007 growth inh)
COC(=O)COc1cccc2c(=O)n(CC(=O)N3CCCc4ccccc43)ccc12	AmpC inh detg inconclusive, AmpC no deterg 0.631µM
COC(=O)C(Cc1c[nH]c2ccccc12)NC(=O)COc1cccc(C)c1 (stereo not drawn)	none (no result: SARS PLP yeast, AmpC no deterg, RE007 growth inh)
O=C(CSc1nc2ccccc2nc1Cc1ccccc1)Nc1ccc2c(c1)OCO2	none (no result: SARS PLP yeast, AmpC no deterg, RE007 growth inh)
CN(C(=O)c1cccc(C(F)(F)F)c1)C1CCCc2ccccc21 (stereo not drawn)	AmpC inh detg inconclusive
CCn1c(=NC(=O)c2ccco2)sc2cccc(F)c21	AmpC inh detg inconclusive, AmpC no deterg 3.5µM
CCC(C)NC(=O)c1cccc(NC(=O)c2nsc3ccccc23)c1 (stereo not drawn)	none (no result: SARS PLP yeast, AmpC no deterg, RE007 growth inh)
O=C(NCC(c1ccccc1)c1ccccc1)c1nn(-c2ccccc2Cl)nc1CO	none (no result: SARS PLP yeast, AmpC no deterg, RE007 growth inh)
CC(C)(C)C(=O)NCC12C=CC(O1)C1C(=O)N(c3ccccc3)C(=O)C12 (stereo not drawn)	AmpC inh detg inconclusive, RE007 growth inh 8.91µM, Tb PYK inh inconclusive, Sm TGR block 1.58µM
Clc1cccc(Cl)c1-c1nnc2ccc(N3CCOCC3)nn12	AmpC no deterg 0.501µM
COCC(=O)N1CCC(Oc2ccc(C(=O)N3C[C@@H](C)O[C@@H](C)C3)cc2)CC1	Sm TGR block 40µM
O=C(N/N=C/c1ccc(N2CCCCC2)o1)c1ccccc1	Tb PYK inh 22µM, Sm TGR block 7.9µM
COc1cc(/C=C2/C(=O)N(c3ccc(C)c(C)c3)N=C2C)cc([N+](=O)[O-])c1O	none
Cc1ccc(CN2CCC(CO)(CC3CCCCO3)CC2)o1 (stereo not drawn)	Sm TGR block 45µM
CCOC(=O)C(NC(=O)c1cccc(Cl)c1)(Nc1sc2c(c1C(N)=O)CCC2)C(F)(F)F (stereo not drawn)	AmpC inh detg inconclusive, Sm TGR block 39.8µM
O=C(NC(=S)NC1CCCc2ccccc21)c1ccc(F)cc1 (stereo not drawn)	Sm TGR block 17.8µM
Cc1ccc(CN(C(=O)c2ccccc2F)c2ccccn2)o1	Sm TGR block 45µM (no result: SARS PLP yeast, AmpC no deterg, RE007 growth inh)
Cc1ccc(NCc2ccccc2OCc2ccccc2F)cc1	none
CCOC(=O)C1CCCN(C(c2ccccn2)c2c(C)[nH]c3ccccc23)C1 (stereo not drawn)	RE007 growth inh inconclusive, Sm TGR block 0.32µM
Cc1ccc(CNC(=O)CC(C)S(=O)(=O)c2ccc3c(c2)NC(=O)CS3)o1 (stereo not drawn)	Sm TGR block 14.1µM
Cc1[nH]c2ccccc2c1C(=O)CN1CCCCC1C (stereo not drawn)	none
COc1ccc(CC(=O)Nc2cc(C)on2)cc1	none
Cc1ccc(CN(C)C(=O)c2cccc(S(=O)(=O)N3CCCC3)c2)o1	Tb PYK inh inconclusive (no result: AmpC inh detg, Sm TGR block)
CCn1c(=N)c(C(=O)NCC2CCCO2)cc2c(=O)n3cc(C)ccc3nc21 (stereo not drawn)	none (no result: SARS PLP yeast, AmpC no deterg, RE007 growth inh)
COc1cccc(N(C)C(=S)Oc2ccc3c(c2)CCCC3)n1	none (no result: AmpC inh detg, SARS PLP yeast, AmpC no deterg, RE007 growth inh, Sm TGR block)
O=C(CSc1nc(-c2ccncc2)nn1CC(=O)N1CCCCC1)NC1CCCC1	Sm TGR block 39.8µM
COc1ccc(-c2cn(-c3ccc(C)cc3C)c(=S)[nH]2)cc1OC	none
Cc1ccc(C)c(CNC(=O)CCn2cccn2)c1	none (no result: SARS PLP yeast, AmpC no deterg, RE007 growth inh)
Cn1nc(C(C)(C)C)cc1C(=O)Sc1cccc(Br)c1	Sm TGR block 12.6µM
CC(=O)Nc1sc(N/N=C/c2ccccc2F)nc1-c1ccc(C)cc1	Sm TGR block 32µM
COc1ccc2ccccc2c1C1CC(=O)N2CN(C)CSC2=C1C#N (stereo not drawn)	Tb PYK inh inconclusive, Sm TGR block 10µM
